These results are taken from PubChem BioAssay (EPA / NIEHS).

Read-out in assay [1]: UDP glucuronosyltransferase (UGT1A1), UGT1A1 (gene 54658)
The assay can be described thus: LTEA_HepaRG_UGT1A1: Life Technologies and Expression Analysis (LTEA) Assay for UDP glucuronosyltransferase (UGT1A1) using HepaRG (AID 2283538; active = hit-call score of the fitted dose curve at least 0.9, where 1 is the maximum; inactive = score below 0.9). The following applies: mRNA level, 48 h; actives raise or lower the signal. The essentials: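 Readout is UGT1A1 transcript level by qRT-PCR, normalized to three housekeeping genes, after 48 h chemical treatment of HepaRG cells. Concentrations ran from 100 uM down in half-log steps with 0.5% DMSO, and gain or loss relative to DMSO was fitted.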

Read-out in assay [2]: UDP glucuronosyltransferase (UGT1A6), UGT1A6 (gene 54578)
The assay can be described thus: LTEA_HepaRG_UGT1A6: Life Technologies and Expression Analysis (LTEA) Assay for UDP glucuronosyltransferase (UGT1A6) using HepaRG (AID 2283539; active = hit-call score of the fitted dose curve at least 0.9, where 1 is the maximum; inactive = score below 0.9). The following applies: mRNA level, 48 h; actives raise or lower the signal. The essentials: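 Endpoint is UGT1A6 transcript induction or loss in a human liver cell line, quantified by TaqMan qRT-PCR 48 h after dosing. Concentrations ran from 100 uM downward in half-log steps in 0.5% DMSO; activity was fitted in both directions versus vehicle.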

Read-out in assay [3]: X-box binding protein 1 (XBP1), XBP1 (gene 7494)
The experiment in a line: LTEA_HepaRG_XBP1: Life Technologies and Expression Analysis (LTEA) Assay for X-box binding protein 1 (XBP1) using HepaRG (AID 2283540; active = hit-call score of the fitted dose curve at least 0.9, where 1 is the maximum; inactive = score below 0.9). The following applies: mRNA level, 48 h; actives raise or lower the signal. The essentials:
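Human HepaRG monolayers receive test chemical for 48 h across an eight-point half-log series starting at 100 uM. XBP1 mRNA gain or loss is scored against DMSO by qRT-PCR.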

Assay [4] is described as follows: LTEA_HepaRG_LDH_cytotoxicity: Cytotoxicity Assessment in the Life Technologies and Expression Analysis (LTEA) Assay (AID 2283563).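 As to AC50: LDH activity released into spent culture medium as a marker of cell death.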 The essentials: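 Human HepaRG hepatic cells are treated with test chemicals for 48 h at up to 100 uM in 0.5% DMSO. Cytotoxicity is scored from medium LDH against the vehicle control.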
The nature of assay [5]: TOX21_p53_BLA_p2_viability: Viability Assessment in the Tox21 HCT-116 p53 Agonism Beta-lactamase Assay, Phase 2 (AID 2283591).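 Also: actives lower the ATP signal meaning cytotoxicity.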 The essentials:
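Cytotoxicity readout: CellTiter-Glo ATP luminescence, 30 min at room temperature, after the beta-lactamase read. Cells were HCT116 exposed 16 h at 37C to compounds pin-transferred at 217-fold dilution from DMSO stocks.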

The target of assay [6] is Cellular tumor antigen p53 (Homo sapiens) (UniProt P04637). The assay can be described thus: TOX21_p53_BLA_p2_ratio: Tox21 HCT-116 p53 Agonism Beta-lactamase Assay, Ratio, Phase 2 (AID 2283592). The essentials:
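An inducible beta-lactamase reporter in HCT116 cells signals p53 pathway activation. After 16 h chemical exposure at 37C, cells load CCF4-AM substrate for 2 h at room temperature; activity is the cleaved/uncleaved emission ratio relative to DMSO.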

Assay [7] in a line: TOX21_p53_BLA_p3_viability: Viability Assessment in the Tox21 HCT-116 p53 Agonism Beta-lactamase Assay, Phase 3 (AID 2283593).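 Also: cells exposed to compound for 16 h before reading.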 The essentials:
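Cellular ATP was quantified by CellTiter-Glo luminescence, read after 30 min at room temperature. Beforehand, HCT116 cells (4000/well) received compound 5 h post-seeding, 217-fold diluted from DMSO, then incubated 16 h at 37C.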

Assay [8] concerns the target Cellular tumor antigen p53 (Homo sapiens) (UniProt P04637). The assay can be described thus: TOX21_p53_BLA_p3_ratio: Tox21 HCT-116 p53 Agonism Beta-lactamase Assay, Ratio, Phase 3 (AID 2283596). The essentials:
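HCT116 p53-bla cells (4000/well) given compound in DMSO (217-fold dilution) after 5 h, incubated 16 h at 37C. CCF4-AM substrate 2 h at room temperature; 460/530 nm emission ratio, gain fitted against DMSO.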

Assay [9] in a line: TOX21_p53_BLA_p4_viability: Viability Assessment in the Tox21 HCT-116 p53 Agonism Beta-lactamase Assay, Phase 4 (AID 2283597).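 Also: hits lower the luminescence signal meaning cytotoxicity.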 The essentials:
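Compound exposure of HCT116 cells lasts 16 h at 37C, 5% CO2, with DMSO stocks diluted 217-fold. Cellular ATP is then quantified by CellTiter-Glo luminescence after 30 min at room temperature.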

Assay [10] addresses Cellular tumor antigen p53 (Homo sapiens) (UniProt P04637). The assay can be described thus: TOX21_p53_BLA_p5_ratio: Tox21 HCT-116 p53 Agonism Beta-lactamase Assay, Ratio, Phase 5 (AID 2283599). The essentials: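 Beta-lactamase reporter ratio (blue 460 nm over green 530 nm, 405 nm excitation) after 2 h CCF4-AM loading, in HCT-116 cells exposed 16 h at 37 C to compounds pinned at 217-fold dilution. Increases relative to DMSO baseline scored.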

A short description of assay [11]: TOX21_p53_BLA_p5_viability: Viability Assessment in the Tox21 HCT-116 p53 Agonism Beta-lactamase Assay, Phase 5 (AID 2283600). The essentials: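 Counter-readout for cytotoxicity: ATP-dependent luminescence from CellTiter-Glo, read in the beta-lactamase wells after 30 min at RT, following a 16 h compound exposure at 37C.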
A short description of assay [12]: Tanguay_ZF_120hpf_MORT_legacy: (Legacy) Oregon State University Tanguay Lab 120 Hour Post-fertilization zebrafish Assay for Mortality (AID 2283633).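 As to AC50: fitted as increase in binary mortality versus DMSO negative control.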 The essentials:
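Mortality endpoint from a multiplexed whole-embryo zebrafish screen. Dechorionated wild-type embryos received compound at 6 hpf and remained under static exposure at 28C until 120 hpf, with death noted as a present/absent call.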

Assay [13] is described as follows: Tanguay_ZF_120hpf_YSE_legacy: (Legacy) Oregon State University Tanguay Lab 120 Hour Post-fertilization zebrafish Assay for Yolk Sac Edema (AID 2283634). The essentials: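 Readout: presence or absence of yolk sac edema at 120 hpf, fitted upward against DMSO controls. Exposure ran statically from 6 hpf in dechorionated embryos kept at 28C.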
Assay [14] is described as follows: Tanguay_ZF_120hpf_AXIS_legacy: (Legacy) Oregon State University Tanguay Lab 120 Hour Post-fertilization zebrafish Assay for Body Axis Malformation (AID 2283635). The essentials: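 Static 6–120 hpf chemical exposure of dechorionated wild-type 5D zebrafish, one per well at 28C; morphology endpoint scored binary at 120 hpf relative to DMSO control.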
Assay [15] is described as follows: Tanguay_ZF_120hpf_EYE_legacy: (Legacy) Oregon State University Tanguay Lab 120 Hour Post-fertilization zebrafish Assay for Eye Malformation (AID 2283636). The essentials: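 Read-out is binary presence or absence of eye malformation, scored by brightfield microscopy at 120 hpf. Single larvae were exposed from 6 hpf in embryo medium containing 0.64% DMSO, with DMSO as baseline.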

A short description of assay [16]: Tanguay_ZF_120hpf_SNOU_legacy: (Legacy) Oregon State University Tanguay Lab 120 Hour Post-fertilization zebrafish Assay for Snout Malformation (AID 2283637). The essentials: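 Snout malformation read as a yes/no call on brightfield images of 120 hpf larvae (Tropical 5D strain). Static exposure began at 6 hpf on dechorionated embryos in 0.64% DMSO, with gain of signal analysed versus DMSO controls.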

A short description of assay [17]: Tanguay_ZF_120hpf_JAW_legacy: (Legacy) Oregon State University Tanguay Lab 120 Hour Post-fertilization zebrafish Assay for Jaw Malformation (AID 2283638). The essentials: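 Static waterborne exposure of dechorionated wild-type (Tropical 5D) zebrafish from 6 to 120 hpf at 28C, 0.64% DMSO vehicle; 5uM trimethyltin chloride served as positive control. Jaw morphology recorded as binary at 120 hpf.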

The nature of assay [18]: Tanguay_ZF_120hpf_OTIC_legacy: (Legacy) Oregon State University Tanguay Lab 120 Hour Post-fertilization zebrafish Assay for Otic Vesicle Malformation (AID 2283639). The essentials: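 Embryos from 5D wild-type adults exposed in plates; DMSO 0.64% v/v final. Sealed, light-protected, 28C, static to 120 hpf. Otic vesicle malformation recorded as binary endpoint; gain-of-signal fitted vs DMSO.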

Assay [19] is described as follows: ATG_XTT_Cytotoxicity: Cytotoxicity Assessment in the Attagene TRANS-FACTORIAL HepG2 Assay (AID 2283584). The essentials: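 Transfect HepG2 with GAL4-UAS reporter units, dose compound, incubate 24 h, then measure viable cell number by XTT. Fit concentration response against DMSO baseline.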

Inconclusive results are not listed. The source made the active and inactive calls. The calls were made as follows, unless noted: active = hit-call score of the fitted dose curve at least 0.9, where 1 is the maximum; inconclusive = response in the unintended direction; inactive = score below 0.9.

Chain of Cellular tumor antigen p53 (Homo sapiens) (P04637 whole entry, looked up): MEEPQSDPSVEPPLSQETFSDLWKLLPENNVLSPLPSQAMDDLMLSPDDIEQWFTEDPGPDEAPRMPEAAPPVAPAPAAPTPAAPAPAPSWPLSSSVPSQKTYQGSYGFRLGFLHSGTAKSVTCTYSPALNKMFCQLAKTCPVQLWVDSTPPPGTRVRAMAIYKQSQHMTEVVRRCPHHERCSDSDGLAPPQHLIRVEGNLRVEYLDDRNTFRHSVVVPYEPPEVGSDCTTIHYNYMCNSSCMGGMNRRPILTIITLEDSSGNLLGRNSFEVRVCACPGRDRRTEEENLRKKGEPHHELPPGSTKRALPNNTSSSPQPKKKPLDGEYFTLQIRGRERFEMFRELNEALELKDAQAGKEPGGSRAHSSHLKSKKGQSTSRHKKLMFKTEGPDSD

Usually AC50 stands for the concentration at which the activity in the assay is half-maximal. Regarding `CCc1cc(C2=C(C(=O)O)N(c3ccccc3C(F)(F)F)S(=O)(=O)c3ccccc32)cc2c1OCO2`, the AC50 was 1.73 µM (active) in assay [1]; 74.8 µM (active) in [2]; 74.1 µM (active) in assay [4]; 73.7 µM (active) in [5]; 68 µM (active) in assay [9]. The outcome in assay [3], in [6], in assay [7], in assay [8], in assay [10] and in assay [11] was inactive. For the same compound, the call in assay [12], in [13], in assay [14], in assay [15], in assay [16] and in assay [17] was inactive.
Take `CN(C)C(=O)NC1(c2ccccc2)CCN(CC[C@@]2(c3ccc(F)c(F)c3)CN(C(=O)c3ccccc3)CCO2)CC1`: the call in assay [1], in assay [2], in assay [3], in [5], in assay [6] and in assay [8] was inactive. In addition, the result in assay [10], in assay [11], in assay [12], in assay [13], in assay [14] and in assay [15] was inactive. Moreover, the compound was called inactive in assay [16], in [17] and in [18]. Moreover, the AC50 in [4] is 73.5 µM (active); in assay [9], 65 µM (active).
For `O=C(N[C@@H](c1ccccc1)[C@@H]1CCCCN1)c1cccc(C(F)(F)F)c1Cl`, the AC50 in assay [1] is 57.7 µM (active); in [2] it was 69.1 µM (active); in assay [4] it was 43 µM (active); in assay [12] it was 26.6 µM (active). In addition, the call in assay [3], in assay [15], in assay [16], in [17] and in assay [18] was inactive.
For the compound `CC(=O)O`, the compound was classed as inactive in assay [1], in assay [2], in assay [3], in assay [19], in assay [12] and in [13]. The outcome in assay [14], in assay [15], in assay [17] and in assay [18] was inactive.
Consider `CC(C)OC(=O)C(C)(C)Oc1ccc(C(=O)c2ccc(Cl)cc2)cc1`, for which the values for the AC50 in assay [1] and in assay [2] were 3.76 µM (active) and 0.0504 µM (active), respectively. The call in assay [3], in [4], in assay [19], in assay [12], in assay [15] and in assay [18] was inactive.
Take `CC(COCC(C)OC(=O)c1ccccc1)OC(=O)c1ccccc1` (stereo not given): the result in assay [1], in [2], in [3], in assay [4], in assay [12] and in assay [13] was inactive. Moreover, the result in [15], in assay [16], in assay [17] and in [18] was inactive.
With `CC(C)(O)c1ccc(CNC(=O)c2cccnc2Oc2ccc(F)cc2)cc1`, the AC50 in [1] is 4.71 µM (active). Moreover, the call in assay [2], in assay [3], in assay [4], in assay [6], in assay [7] and in [8] was inactive. In addition, the compound was classed as inactive in assay [9], in assay [11], in assay [12], in assay [13], in assay [15] and in [16]. For the same compound, the compound was called inactive in assay [17] and in [18].
For `O=C(NS(=O)(=O)/C=C/c1cccs1)c1ccc(F)cc1Br`, in assay [1], the AC50 was 14 µM (active). The result in [2], in [3], in assay [4], in assay [12], in [15] and in assay [16] was inactive. Moreover, the result in assay [17] and in assay [18] was inactive.
